This passage reports inhibition results from ChEMBL document CHEMBL1961873, “Compounds: GSK PKIS; Assays: Nanosyn kinase panel” (2012).

Assay [1] addresses T1, Mitogen-activated protein kinase 12 (Homo sapiens) (UniProt P53778).
T1 sequence (whole entry): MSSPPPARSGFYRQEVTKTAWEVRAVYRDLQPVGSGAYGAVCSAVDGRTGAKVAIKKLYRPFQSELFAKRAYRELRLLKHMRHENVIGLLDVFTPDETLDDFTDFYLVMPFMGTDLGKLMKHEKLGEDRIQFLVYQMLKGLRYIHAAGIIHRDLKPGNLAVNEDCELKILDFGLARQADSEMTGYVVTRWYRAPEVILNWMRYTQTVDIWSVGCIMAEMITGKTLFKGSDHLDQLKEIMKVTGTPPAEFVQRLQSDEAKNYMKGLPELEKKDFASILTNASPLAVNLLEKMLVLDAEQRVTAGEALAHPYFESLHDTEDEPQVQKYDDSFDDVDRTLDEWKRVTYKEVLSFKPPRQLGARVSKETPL
The following applies: at 1 µM.

Assay [2] has as its target SRSF protein kinase 1 (Homo sapiens) (UniProt Q96SB4). Conditions: at 0.1 µM.
The target is the same in assay [3]. Conditions: at 1 µM.
Assay [4] has as its target Phosphatidylinositol 4,5-bisphosphate 3-kinase catalytic subunit alpha isoform (Homo sapiens) (UniProt P42336). Conditions: at 0.1 µM.
Assay [5] has the same target. Conditions: at 1 µM.
The target in assay [6] is T2, Phosphatidylinositol 4,5-bisphosphate 3-kinase catalytic subunit delta isoform (Homo sapiens) (UniProt O00329).
T2 sequence (whole entry): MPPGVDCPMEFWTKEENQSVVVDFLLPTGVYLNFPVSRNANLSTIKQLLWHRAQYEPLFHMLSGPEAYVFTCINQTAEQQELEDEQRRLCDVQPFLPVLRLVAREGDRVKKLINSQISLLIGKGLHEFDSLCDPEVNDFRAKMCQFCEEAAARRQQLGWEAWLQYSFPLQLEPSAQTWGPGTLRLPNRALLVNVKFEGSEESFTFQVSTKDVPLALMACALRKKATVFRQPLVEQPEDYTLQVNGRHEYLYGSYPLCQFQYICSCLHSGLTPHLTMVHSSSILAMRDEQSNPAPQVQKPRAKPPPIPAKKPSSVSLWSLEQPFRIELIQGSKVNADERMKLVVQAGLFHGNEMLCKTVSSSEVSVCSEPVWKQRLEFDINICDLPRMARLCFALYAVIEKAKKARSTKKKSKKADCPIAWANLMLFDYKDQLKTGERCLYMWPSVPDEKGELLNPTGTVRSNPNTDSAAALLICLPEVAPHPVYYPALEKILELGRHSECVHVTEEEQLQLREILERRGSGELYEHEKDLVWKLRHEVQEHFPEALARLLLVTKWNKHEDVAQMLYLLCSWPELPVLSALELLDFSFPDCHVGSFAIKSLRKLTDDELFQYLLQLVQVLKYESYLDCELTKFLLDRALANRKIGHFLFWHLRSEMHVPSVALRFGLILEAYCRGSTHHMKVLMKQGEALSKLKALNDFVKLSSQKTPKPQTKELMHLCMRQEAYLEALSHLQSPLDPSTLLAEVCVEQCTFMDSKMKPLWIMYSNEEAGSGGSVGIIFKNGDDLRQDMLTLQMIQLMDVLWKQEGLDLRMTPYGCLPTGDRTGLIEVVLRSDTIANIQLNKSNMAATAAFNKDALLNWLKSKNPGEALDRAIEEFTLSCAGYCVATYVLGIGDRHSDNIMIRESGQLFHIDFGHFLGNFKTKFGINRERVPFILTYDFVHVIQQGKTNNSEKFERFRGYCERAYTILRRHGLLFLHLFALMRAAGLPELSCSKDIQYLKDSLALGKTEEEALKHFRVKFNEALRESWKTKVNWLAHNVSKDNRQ
Conditions: at 0.1 µM.

For assay [7], the target named is T2, Phosphatidylinositol 4,5-bisphosphate 3-kinase catalytic subunit delta isoform (Homo sapiens). The following applies: at 1 µM.
In assay [8] the target is Phosphatidylinositol 4-kinase beta (Homo sapiens) (UniProt Q9UBF8). Conditions: at 0.1 µM.
Chain of Phosphatidylinositol 4-kinase beta (Homo sapiens) (Q9UBF8 2-816 limits assumed): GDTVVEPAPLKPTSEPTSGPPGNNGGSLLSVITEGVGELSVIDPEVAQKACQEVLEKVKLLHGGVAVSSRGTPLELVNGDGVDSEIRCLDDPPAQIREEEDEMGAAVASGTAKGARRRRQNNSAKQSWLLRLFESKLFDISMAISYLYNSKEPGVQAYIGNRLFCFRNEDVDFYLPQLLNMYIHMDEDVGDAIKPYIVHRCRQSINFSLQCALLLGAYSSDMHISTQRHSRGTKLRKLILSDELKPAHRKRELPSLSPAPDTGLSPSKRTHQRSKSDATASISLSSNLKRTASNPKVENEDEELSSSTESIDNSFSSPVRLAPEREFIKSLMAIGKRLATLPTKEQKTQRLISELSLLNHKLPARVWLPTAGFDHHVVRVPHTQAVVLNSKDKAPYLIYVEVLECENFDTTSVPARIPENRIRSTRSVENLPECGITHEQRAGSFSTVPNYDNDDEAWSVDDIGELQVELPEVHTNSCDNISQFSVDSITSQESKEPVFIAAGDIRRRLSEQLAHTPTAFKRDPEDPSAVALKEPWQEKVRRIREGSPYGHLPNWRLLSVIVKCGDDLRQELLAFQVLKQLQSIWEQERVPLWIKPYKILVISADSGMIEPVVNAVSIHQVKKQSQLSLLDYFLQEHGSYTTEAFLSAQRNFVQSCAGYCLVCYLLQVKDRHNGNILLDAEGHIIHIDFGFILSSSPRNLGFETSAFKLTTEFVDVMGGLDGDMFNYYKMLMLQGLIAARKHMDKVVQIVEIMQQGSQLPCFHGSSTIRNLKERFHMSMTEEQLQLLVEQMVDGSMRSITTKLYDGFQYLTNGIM
For assay [9] the target is unchanged. Conditions: at 1 µM.
For assay [10], the target named is Sphingosine kinase 1 (Homo sapiens) (UniProt Q9NYA1). The following applies: at 0.1 µM.
Chain of Sphingosine kinase 1 (Homo sapiens) (Q9NYA1 whole entry): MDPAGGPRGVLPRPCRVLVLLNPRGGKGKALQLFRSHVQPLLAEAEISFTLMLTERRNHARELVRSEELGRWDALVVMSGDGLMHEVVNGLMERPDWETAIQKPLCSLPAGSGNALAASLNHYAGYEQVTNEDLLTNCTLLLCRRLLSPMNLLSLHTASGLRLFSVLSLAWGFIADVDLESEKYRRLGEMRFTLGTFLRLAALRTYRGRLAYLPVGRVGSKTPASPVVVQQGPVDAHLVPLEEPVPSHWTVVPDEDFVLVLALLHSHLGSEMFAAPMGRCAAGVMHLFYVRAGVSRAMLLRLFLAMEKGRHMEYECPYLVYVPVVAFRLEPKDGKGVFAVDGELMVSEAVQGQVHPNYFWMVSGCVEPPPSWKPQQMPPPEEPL
Assay [11] shares this target. The following applies: at 1 µM.
Assay [12] concerns the target T3, Sphingosine kinase 2 (Homo sapiens) (UniProt Q9NRA0).
T3 sequence (whole entry): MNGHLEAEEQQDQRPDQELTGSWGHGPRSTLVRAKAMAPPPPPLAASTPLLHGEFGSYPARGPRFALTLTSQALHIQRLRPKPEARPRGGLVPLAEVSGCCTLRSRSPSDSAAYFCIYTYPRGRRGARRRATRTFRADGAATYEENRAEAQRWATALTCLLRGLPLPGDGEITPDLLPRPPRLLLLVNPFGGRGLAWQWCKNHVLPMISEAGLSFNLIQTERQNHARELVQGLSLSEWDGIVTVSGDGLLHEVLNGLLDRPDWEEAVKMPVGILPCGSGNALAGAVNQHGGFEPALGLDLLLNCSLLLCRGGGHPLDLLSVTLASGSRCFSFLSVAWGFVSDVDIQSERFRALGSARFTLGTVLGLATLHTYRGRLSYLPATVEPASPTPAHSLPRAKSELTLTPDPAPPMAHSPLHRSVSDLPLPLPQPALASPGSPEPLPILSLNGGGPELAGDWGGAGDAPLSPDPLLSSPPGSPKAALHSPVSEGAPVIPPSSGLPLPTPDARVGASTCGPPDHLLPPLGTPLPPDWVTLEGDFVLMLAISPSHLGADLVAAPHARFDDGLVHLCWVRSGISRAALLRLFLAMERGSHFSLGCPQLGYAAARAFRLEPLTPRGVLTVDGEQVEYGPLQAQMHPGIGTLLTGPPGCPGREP
Conditions: at 0.1 µM.

The target in assay [13] is T3, Sphingosine kinase 2 (Homo sapiens). Conditions: at 1 µM.
Assay [14] has as its target Casein kinase II subunit alpha (Homo sapiens) (UniProt P68400). Conditions: at 0.1 µM.
Assay [15] shares this target. Conditions: at 1 µM.
For assay [16], the target named is T4, Inhibitor of nuclear factor kappa-B kinase subunit alpha (Homo sapiens) (UniProt O15111).
T4 sequence (whole entry): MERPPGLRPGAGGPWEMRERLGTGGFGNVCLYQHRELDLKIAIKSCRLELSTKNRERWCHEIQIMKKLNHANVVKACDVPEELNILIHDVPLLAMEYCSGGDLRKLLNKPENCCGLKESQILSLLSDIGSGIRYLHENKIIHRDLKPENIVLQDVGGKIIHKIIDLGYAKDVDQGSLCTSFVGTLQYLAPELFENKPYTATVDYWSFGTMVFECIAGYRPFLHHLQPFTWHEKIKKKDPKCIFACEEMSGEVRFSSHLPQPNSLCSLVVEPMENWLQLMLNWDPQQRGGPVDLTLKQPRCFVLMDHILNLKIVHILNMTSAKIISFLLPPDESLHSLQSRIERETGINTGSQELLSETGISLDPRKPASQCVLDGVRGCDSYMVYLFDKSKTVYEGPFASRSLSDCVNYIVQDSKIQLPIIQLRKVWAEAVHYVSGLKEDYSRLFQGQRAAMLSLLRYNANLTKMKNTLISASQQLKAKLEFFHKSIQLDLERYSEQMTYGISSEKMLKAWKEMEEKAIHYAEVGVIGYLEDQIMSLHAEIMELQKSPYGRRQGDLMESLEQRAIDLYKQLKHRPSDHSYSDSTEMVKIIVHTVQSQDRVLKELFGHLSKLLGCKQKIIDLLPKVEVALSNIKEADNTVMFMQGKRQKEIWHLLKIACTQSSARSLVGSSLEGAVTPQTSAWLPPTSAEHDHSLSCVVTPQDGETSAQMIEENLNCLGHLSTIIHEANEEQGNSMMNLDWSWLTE
Conditions: at 0.1 µM.

Assay [17] has as its target T4, Inhibitor of nuclear factor kappa-B kinase subunit alpha (Homo sapiens). The following applies: at 1 µM.
Assay [18] addresses T5, Inhibitor of nuclear factor kappa-B kinase subunit beta (Homo sapiens) (UniProt O14920).
T5 sequence (whole entry): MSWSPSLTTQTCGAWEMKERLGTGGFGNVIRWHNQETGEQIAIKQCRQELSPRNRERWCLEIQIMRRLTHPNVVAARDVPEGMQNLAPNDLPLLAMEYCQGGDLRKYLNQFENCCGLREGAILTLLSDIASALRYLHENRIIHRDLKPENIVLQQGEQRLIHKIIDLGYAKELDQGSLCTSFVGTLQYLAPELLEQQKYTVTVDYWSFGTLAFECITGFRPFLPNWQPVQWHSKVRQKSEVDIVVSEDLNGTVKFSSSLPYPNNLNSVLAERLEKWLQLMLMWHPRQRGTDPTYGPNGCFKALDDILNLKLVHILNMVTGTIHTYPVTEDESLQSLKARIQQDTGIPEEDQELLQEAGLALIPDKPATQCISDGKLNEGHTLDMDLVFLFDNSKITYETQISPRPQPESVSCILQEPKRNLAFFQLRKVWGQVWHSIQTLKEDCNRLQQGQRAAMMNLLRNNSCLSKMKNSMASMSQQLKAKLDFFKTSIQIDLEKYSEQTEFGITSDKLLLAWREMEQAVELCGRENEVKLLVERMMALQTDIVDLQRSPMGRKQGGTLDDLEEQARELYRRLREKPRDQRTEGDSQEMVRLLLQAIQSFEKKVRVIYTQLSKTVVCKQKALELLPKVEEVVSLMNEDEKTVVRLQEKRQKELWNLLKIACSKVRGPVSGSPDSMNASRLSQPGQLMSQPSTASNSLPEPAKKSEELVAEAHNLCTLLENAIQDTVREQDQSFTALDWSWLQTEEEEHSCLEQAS
The following applies: at 0.1 µM.

The target in assay [19] is T5, Inhibitor of nuclear factor kappa-B kinase subunit beta (Homo sapiens). Conditions: at 1 µM.
In assay [20] the target is T6, Inhibitor of nuclear factor kappa-B kinase subunit epsilon (Homo sapiens) (UniProt Q14164).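 Also: mean inhibition of IKKε reported, from the GSK PKIS dataset.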
T6 sequence (whole entry): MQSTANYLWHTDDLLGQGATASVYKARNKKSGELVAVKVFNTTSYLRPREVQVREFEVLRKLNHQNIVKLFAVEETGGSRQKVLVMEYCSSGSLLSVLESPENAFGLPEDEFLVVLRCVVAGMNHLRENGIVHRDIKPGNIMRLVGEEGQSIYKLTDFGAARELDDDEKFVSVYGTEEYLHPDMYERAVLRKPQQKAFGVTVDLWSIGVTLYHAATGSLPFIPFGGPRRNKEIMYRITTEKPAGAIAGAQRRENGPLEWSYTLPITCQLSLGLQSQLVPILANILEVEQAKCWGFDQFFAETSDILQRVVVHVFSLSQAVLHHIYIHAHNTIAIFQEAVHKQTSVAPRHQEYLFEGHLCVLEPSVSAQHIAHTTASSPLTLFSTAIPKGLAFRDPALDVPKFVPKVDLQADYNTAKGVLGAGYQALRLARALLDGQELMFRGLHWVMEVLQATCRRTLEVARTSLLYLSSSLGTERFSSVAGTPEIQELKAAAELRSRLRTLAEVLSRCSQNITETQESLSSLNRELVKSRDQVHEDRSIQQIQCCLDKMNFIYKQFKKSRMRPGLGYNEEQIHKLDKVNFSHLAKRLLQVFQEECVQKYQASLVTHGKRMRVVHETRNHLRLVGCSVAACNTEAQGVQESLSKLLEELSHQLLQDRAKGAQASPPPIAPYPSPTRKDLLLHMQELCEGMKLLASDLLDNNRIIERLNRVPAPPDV
Conditions: at 0.1 µM.

Chain of Phosphatidylinositol 4,5-bisphosphate 3-kinase catalytic subunit alpha isoform (Homo sapiens) (P42336 whole entry, canonical isoform): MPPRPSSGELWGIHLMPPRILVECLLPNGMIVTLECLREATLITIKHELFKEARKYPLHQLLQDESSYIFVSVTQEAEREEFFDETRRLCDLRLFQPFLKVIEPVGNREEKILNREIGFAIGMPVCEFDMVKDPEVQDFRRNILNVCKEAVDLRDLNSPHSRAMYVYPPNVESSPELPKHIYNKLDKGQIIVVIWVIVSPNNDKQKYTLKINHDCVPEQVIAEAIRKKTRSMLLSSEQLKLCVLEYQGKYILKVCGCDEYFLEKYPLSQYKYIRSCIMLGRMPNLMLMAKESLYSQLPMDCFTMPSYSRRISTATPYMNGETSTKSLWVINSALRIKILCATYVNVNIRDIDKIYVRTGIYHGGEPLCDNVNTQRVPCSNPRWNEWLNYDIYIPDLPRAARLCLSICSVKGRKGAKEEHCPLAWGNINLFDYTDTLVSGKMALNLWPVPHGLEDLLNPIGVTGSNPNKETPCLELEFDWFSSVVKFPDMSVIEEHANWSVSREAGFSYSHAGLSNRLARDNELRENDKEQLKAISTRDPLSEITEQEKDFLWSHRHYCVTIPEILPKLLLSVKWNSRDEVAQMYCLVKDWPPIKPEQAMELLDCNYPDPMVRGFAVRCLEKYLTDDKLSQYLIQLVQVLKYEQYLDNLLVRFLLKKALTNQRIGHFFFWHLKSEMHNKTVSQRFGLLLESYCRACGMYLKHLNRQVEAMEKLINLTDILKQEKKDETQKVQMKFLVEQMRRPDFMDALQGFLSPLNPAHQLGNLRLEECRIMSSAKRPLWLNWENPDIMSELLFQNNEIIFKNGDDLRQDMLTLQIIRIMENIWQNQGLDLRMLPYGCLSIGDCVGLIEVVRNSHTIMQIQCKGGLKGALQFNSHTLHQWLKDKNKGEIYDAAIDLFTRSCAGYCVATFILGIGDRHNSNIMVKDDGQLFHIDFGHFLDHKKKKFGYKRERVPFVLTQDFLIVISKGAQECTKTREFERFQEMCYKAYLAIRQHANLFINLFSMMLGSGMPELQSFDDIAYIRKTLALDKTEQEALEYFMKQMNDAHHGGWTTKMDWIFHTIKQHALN
Chain of SRSF protein kinase 1 (Homo sapiens) (Q96SB4 whole entry): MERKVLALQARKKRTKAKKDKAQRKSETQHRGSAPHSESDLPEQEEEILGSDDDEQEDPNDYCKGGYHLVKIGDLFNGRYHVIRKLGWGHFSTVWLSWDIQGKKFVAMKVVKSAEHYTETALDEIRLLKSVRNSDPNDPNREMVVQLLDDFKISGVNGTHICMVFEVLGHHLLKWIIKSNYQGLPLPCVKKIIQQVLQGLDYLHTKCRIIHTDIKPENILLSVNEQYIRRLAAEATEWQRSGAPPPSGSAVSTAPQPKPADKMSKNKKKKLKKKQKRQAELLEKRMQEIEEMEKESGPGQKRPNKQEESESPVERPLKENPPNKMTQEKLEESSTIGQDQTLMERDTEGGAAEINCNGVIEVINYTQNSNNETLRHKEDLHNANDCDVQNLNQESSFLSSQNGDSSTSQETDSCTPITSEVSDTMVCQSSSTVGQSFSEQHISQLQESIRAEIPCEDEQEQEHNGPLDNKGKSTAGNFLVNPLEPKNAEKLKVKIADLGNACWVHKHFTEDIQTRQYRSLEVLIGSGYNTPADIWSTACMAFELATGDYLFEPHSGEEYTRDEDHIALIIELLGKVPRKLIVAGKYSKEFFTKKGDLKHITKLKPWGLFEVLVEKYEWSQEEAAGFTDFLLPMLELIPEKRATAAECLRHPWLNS
Chain of Casein kinase II subunit alpha (Homo sapiens) (P68400 whole entry, looked up): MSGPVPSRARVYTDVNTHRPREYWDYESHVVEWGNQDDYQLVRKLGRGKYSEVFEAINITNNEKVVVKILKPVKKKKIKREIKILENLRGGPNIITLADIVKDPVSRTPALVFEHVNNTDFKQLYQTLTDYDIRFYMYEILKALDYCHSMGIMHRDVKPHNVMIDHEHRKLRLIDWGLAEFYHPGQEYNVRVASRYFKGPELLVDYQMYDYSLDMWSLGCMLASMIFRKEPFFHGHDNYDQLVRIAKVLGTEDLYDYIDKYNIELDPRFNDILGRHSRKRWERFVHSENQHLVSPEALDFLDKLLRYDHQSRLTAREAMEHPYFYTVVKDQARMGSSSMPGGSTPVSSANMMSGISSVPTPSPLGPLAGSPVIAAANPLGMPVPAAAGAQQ

A word on the inhibition: it is the drop in the measured response relative to a control, in per cent. On to `COc1cc(C=NNc2ncnc3c2cnn3Cc2ccccc2)ccc1O`, for which the inhibition in assay [1] was -3.29%; in assay [2], 1.24%; in assay [3] it was 0.29%; in [4], -4.02%; in assay [5], -1.81%; in [6], 3.47%. Moreover, the inhibition is 6.81% in assay [7]; -1.09% in [8]; 2.84% in [9]; 3.3% in assay [10]; -3.17% in [11]; 2.14% in assay [12]. The inhibition was 0.11% in [13]; -0.94% in [14]; 13.8% in [15]; -2.85% in assay [16]; -2.41% in [17]; -2.63% in assay [18]. In addition, the figures for the inhibition in [19] and in assay [20] were -2.75% and -4.31%, respectively.
As to `CCn1c(-c2nonc2N)nc2c(C#CC(C)(C)O)nc(O[C@@H](CN)c3ccccc3)cc21`, the inhibition in assay [1] was 0.23%; in assay [2] it was -0.59%; in assay [3], -3.25%; in [4] it was -0.44%; in [5], 0.33%; in assay [6], 2.44%. Moreover, the inhibition in assay [7] was 3.42%; in assay [8], 6.5%; in [9], 1.86%; in [10], -1.08%; in assay [11], -0.99%; in assay [12], -0.06%. The inhibition in assay [13] was -0.62%; in assay [14], -0.87%; in assay [15] it was 3.9%; in assay [16], -6.57%; in [17] it was -2.27%; in assay [18], -1.36%. The inhibition in [19] was -3.23%; in assay [20], 88.3%.
As to `CCn1c(-c2nonc2N)nc2c(C#CC(C)(C)O)ncc(OCC3CCNCC3)c21`, the inhibition is 1.7% in assay [1]; -0.7% in assay [2]; 1.81% in assay [3]; 1.65% in assay [4]; 19.5% in [5]; -0.08% in [6]. For the same molecule, the inhibition in [7] was -0.9%; in assay [8], 4.18%; in [9], -3.56%; in assay [10] it was 0%; in assay [11] it was 0.24%; in assay [12] it was 1.73%. Moreover, the inhibition in assay [13] was -2.73%; in assay [14] it was 4.56%; in assay [15], 12.8%; in assay [16], 7.05%; in assay [17], 7.37%; in [18], 4.88%. Besides, the inhibition in assay [19] worked out at 4.77%; in [20], 90.3%.
`NS(=O)(=O)c1ccc(N/C=C2\C(=O)Nc3ccc4ncsc4c32)cc1`: the inhibition in assay [1] is 5.04%; in [2], -3.49%; in [3] it was -2.8%; in [4] it was 4.87%; in assay [5], 7.04%; in assay [6], 2.72%. In addition, the inhibition in assay [7] is 12.7%; in [8], -2.13%; in assay [9], 1.22%; in [10] it was 0.04%; in [11], 0.02%; in assay [12], -1.02%. Further, the inhibition in [13] was -0.93%; in [14], 7.56%; in assay [15], 28%; in assay [16], 2.29%; in [17], 14.3%; in assay [18] it was 8.87%. The inhibition in assay [19] worked out at 13.1%; in assay [20] it was 13.3%.
